According to the supplement of paper PMC10849652:
About 7,900 targets were measured; listed, in parts, are those with a hit and a random draw of the rest. About 0.6% of all pairs of compound and target were hits. Values without a mark were called inactive.

Tests used:
Experiment in all cases: log2 fold change, soluble protein after heating vs DMSO (PISA); higher = thermal stabilisation; K562 cells, 10 uM, 30 min; active = over 0.2 and 3.5 SD of the protein, either way, in both replicates (recomputed)
[1] = compound: C#Cc1cccc(Nc2ncnc3cc(OCCOC)c(OCCOC)cc23)c1 [erlotinib]
Procedure, shortened: (§1)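 K562 cells at 2×10^6 cells/mL were treated for 30 min with 10 μM compound, and aliquots were heated for 3 min over 48°C-58°C before pooling. Extraction used PBS with 0.5% NP-40 at 4°C, and soluble protein was the supernatant after 21,000xg for 90 min, measured by TMTpro 16plex LC-MS/MS with channel sums equalised. Thermal stability values, relative to control samples and from duplicates, are log2 fold changes.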

[2] = compound: C/C(=N\NC(=O)C1=CC(=CC=C1)S(=O)(=O)N2CCOCC2)/C3=C(C=CC(=C3)Cl)O
Procedure, shortened: as §1

[3] = compound: C1=CC(=C(C=C1Cl)C2=NC3=NC=CN=C3C(=N2)NC4=CC=NC=C4)F
Procedure, shortened: as §1

[4] = compound: C1=CC(=CC=C1C2=NC3=C(N2)C=C(C=C3)C(=O)N)OC4=CC=C(C=C4)Cl
Procedure, shortened: as §1

[5] = compound: C1=CC2=C(C=CC(=C2)/C=C\3/C(=O)NC(=NCC4=CC=CS4)S3)N=C1
Procedure, shortened: as §1

[6] = compound: C1=CC2=NC=CN=C2C=C1/C=C/3\C(=O)NC(=O)S3
Procedure, shortened: as §1

[7] = compound: C1=CC=C(C=C1)C2=NC(=C(N2)C3=CC=NC=C3)C4=CC(=C(C=C4)Cl)O
Procedure, shortened: as §1

[8] = compound: C1=CC=C2C(=C1)C3=NNC4=CC=CC(=C43)C2=O
Procedure, shortened: as §1

[9] = compound: C1CCN(C1)C(=O)NC2=CC=CC(=C2)NC3=NC=C(C(=N3)NCCC4=CN=CN4)Br
Procedure, shortened: as §1

[10] = compound: C1CN(CCC1(CC2=CC=C(C=C2)Cl)N)C3=NC=NC4=C3C=CN4
Procedure, shortened: as §1

[11] = compound: C1COCCN1CCN2C3=CC=CC=C3N=C2NC(=O)C4=CC(=CC=C4)[N+](=O)[O-] [IRAK-1-4 Inhibitor I]
Procedure, shortened: as §1

[12] = compound: C=CC(=O)N1CCC[C@@H](n2nc(-c3ccc(Oc4ccccc4)cc3)c3c(N)ncnc32)C1 [ibrutinib]
Procedure, shortened: as §1

[13] = compound: CC(=O)c1cnc2ccc(-c3cc(Cl)c(O)c(Cl)c3)nc2c1N[C@H]1CC[C@H](CN(C)C)CC1
Procedure, shortened: as §1

[14] = compound: CC(C)(C)Cn1c(N)nc2ccc(-c3[nH]c(C(C)(C)C)nc3-c3ccc(F)cc3)nc21 [ralimetinib]
Procedure, shortened: as §1

[15] = compound: CC(C)(O)CC(=O)NCCn1ccc2ncnc(Nc3ccc(Oc4cccc(C(F)(F)F)c4)c(Cl)c3)c21
Procedure, shortened: as §1

[16] = compound: CC(C)C1=C2N=C(C=C(N2N=C1)NCC3=CC=CC=C3)NCCCCCCN
Procedure, shortened: as §1

[17] = compound: CC(C)C[C@@H](C=O)NC(=O)[C@H](CC(C)C)NC(=O)[C@H](CC(C)C)NC(=O)OCc1ccccc1
Procedure, shortened: as §1

[18] = compound: CC(C)N(C[C@H]1O[C@@H](n2cnc3c(N)ncnc32)[C@H](O)[C@@H]1O)[C@H]1C[C@@H](CCc2nc3cc(C(C)(C)C)ccc3[nH]2)C1 [pinometostat]
Procedure, shortened: as §1

[19] = compound: CC1=C(C(CC(=O)N1)C2=CC=C(C=C2)C(F)(F)F)C(=O)NC3=C(C=C4C(=C3)C=NN4)F
Procedure, shortened: as §1

[20] = compound: CC1=C(C2=C(C=C1)C(=O)C3=CC=CC=C3N2CCCN)C
Procedure, shortened: as §1

Sequence of UniProt Q9BU89 (Q9BU89 whole entry, looked up): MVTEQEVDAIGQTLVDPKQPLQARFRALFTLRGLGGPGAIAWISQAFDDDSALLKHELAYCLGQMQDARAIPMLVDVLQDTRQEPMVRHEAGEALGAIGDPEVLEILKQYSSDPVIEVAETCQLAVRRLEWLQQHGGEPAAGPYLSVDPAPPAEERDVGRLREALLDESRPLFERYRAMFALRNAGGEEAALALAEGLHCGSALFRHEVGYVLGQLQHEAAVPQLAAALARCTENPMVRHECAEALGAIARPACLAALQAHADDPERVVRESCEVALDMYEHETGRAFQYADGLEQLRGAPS
Sequence of UniProt P68104 (P68104 whole entry, looked up): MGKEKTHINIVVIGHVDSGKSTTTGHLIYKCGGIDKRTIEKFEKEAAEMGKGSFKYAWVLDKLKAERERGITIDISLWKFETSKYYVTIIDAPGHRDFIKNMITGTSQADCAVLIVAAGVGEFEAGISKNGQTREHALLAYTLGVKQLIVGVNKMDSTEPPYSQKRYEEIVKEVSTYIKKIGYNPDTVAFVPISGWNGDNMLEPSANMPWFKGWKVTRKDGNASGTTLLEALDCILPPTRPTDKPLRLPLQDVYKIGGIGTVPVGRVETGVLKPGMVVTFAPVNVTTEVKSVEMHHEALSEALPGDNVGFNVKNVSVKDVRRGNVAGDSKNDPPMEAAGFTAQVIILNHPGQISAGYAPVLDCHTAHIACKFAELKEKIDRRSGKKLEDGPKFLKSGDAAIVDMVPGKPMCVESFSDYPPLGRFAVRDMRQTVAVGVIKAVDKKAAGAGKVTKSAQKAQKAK
Sequence of UniProt Q7L576 (Q7L576 whole entry, looked up): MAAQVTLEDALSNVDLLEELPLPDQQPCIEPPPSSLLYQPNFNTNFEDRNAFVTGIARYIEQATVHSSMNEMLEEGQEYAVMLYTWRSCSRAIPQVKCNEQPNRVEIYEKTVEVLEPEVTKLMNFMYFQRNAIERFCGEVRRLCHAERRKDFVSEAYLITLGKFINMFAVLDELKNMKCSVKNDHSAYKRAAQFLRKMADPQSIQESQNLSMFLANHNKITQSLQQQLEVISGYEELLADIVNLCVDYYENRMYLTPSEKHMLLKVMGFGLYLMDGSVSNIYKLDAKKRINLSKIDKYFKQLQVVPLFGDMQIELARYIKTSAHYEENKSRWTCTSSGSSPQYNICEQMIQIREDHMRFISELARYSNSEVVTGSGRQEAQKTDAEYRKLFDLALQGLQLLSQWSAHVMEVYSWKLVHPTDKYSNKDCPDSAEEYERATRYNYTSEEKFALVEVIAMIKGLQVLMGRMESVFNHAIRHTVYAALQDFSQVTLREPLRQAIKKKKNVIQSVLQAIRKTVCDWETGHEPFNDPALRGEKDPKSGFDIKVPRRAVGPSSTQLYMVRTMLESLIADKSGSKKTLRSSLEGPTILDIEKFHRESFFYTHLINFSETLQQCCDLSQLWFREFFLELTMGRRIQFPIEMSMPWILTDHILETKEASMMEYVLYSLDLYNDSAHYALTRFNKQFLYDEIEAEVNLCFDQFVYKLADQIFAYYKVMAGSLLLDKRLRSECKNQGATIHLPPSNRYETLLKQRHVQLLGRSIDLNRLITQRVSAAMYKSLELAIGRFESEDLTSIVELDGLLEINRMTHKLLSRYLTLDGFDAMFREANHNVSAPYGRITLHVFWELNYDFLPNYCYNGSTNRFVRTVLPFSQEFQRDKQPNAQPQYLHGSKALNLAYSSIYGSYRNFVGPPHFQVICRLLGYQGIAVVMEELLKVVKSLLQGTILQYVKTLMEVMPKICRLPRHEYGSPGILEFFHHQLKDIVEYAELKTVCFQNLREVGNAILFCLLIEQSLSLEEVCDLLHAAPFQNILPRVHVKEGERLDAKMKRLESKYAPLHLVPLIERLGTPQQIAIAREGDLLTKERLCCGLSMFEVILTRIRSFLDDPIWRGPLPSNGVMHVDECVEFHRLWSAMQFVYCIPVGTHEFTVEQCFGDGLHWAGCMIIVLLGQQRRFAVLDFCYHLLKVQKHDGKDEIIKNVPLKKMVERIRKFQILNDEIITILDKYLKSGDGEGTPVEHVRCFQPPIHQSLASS
Sequence of UniProt Q6V1X1 (Q6V1X1 whole entry, looked up): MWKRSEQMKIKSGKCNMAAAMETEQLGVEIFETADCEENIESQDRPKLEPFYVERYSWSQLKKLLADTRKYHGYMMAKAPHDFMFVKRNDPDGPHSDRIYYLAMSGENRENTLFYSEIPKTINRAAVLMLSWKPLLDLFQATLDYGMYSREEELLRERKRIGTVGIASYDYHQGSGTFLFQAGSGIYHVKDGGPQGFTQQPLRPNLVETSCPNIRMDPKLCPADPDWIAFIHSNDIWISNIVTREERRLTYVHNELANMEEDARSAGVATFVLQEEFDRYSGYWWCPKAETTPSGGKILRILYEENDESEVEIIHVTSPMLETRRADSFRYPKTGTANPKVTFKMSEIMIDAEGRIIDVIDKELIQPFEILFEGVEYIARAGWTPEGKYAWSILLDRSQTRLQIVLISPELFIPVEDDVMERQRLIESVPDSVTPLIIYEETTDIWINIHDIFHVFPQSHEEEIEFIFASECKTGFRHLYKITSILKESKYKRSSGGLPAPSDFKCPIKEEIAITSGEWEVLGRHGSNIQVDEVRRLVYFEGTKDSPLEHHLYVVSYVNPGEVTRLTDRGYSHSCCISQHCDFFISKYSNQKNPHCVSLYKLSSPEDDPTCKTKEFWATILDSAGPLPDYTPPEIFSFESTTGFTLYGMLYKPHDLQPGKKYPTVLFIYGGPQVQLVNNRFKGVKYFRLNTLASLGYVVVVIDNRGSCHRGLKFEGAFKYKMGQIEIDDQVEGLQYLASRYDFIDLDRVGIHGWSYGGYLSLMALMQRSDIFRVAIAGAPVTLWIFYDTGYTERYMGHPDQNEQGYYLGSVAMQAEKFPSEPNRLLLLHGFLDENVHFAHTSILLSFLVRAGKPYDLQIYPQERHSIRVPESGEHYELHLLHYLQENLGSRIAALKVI
Sequence of UniProt P50402 (P50402 whole entry, looked up): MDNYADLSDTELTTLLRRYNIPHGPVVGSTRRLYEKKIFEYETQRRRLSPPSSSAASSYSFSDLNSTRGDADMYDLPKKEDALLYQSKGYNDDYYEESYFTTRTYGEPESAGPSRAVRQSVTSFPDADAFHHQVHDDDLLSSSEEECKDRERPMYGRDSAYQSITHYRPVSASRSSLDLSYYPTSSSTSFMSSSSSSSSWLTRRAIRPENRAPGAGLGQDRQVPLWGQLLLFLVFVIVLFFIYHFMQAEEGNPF
Sequence of UniProt Q96LJ7 (Q96LJ7 whole entry, looked up): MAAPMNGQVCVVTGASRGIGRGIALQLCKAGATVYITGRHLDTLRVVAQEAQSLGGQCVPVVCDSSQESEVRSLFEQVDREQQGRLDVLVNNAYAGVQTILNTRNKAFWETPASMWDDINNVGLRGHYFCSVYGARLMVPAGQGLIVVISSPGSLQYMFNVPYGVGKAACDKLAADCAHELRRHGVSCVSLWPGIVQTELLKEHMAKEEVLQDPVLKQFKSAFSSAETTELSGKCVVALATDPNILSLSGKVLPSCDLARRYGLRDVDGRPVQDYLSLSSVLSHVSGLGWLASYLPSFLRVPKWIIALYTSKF
Sequence of UniProt Q8IX18 (Q8IX18 whole entry, looked up): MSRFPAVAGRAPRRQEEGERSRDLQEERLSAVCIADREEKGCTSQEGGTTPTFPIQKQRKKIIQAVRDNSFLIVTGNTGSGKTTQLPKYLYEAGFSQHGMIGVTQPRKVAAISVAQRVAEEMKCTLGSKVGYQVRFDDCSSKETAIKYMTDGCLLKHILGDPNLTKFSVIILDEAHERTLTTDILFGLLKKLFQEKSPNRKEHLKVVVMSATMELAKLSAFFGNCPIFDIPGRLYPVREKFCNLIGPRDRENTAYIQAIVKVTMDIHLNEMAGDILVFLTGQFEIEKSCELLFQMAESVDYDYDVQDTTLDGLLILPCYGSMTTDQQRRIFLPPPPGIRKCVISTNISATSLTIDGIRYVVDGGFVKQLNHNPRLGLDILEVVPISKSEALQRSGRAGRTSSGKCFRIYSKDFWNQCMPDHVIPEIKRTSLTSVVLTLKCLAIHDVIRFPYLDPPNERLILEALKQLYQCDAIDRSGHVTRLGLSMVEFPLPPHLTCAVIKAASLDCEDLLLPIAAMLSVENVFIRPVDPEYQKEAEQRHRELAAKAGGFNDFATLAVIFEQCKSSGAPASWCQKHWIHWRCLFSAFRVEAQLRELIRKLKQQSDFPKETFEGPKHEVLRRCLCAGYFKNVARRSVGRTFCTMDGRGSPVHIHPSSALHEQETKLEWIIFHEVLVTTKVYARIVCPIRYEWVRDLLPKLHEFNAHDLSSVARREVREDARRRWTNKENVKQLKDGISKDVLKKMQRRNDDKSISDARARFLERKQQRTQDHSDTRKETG
Sequence of UniProt P41091 (P41091 whole entry, looked up): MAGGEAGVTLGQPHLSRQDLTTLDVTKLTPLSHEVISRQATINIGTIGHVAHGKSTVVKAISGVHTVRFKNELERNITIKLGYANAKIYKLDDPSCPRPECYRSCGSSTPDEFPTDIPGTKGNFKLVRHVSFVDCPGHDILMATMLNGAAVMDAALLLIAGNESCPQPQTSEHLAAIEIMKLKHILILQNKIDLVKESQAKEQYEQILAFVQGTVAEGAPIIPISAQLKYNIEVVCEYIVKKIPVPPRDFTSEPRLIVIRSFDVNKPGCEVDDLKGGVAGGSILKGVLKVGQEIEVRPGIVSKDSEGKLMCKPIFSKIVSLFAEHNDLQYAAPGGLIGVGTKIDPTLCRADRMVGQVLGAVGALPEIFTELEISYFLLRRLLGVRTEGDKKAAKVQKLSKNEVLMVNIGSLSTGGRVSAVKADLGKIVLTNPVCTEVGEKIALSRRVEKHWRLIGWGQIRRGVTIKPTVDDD

| Target | log2 fold change [1] | log2 fold change [2] | log2 fold change [3] | log2 fold change [4] | log2 fold change [5] | log2 fold change [6] | log2 fold change [7] | log2 fold change [8] | log2 fold change [9] | log2 fold change [10] | log2 fold change [11] | log2 fold change [12] | log2 fold change [13] | log2 fold change [14] | log2 fold change [15] | log2 fold change [16] | log2 fold change [17] | log2 fold change [18] | log2 fold change [19] | log2 fold change [20] |
| --- | --- | --- | --- | --- | --- | --- | --- | --- | --- | --- | --- | --- | --- | --- | --- | --- | --- | --- | --- | --- |
| DOHH (UniProt Q9BU89) | -0.001 | -0.102 | -0.046 | 0 | 0.083 | -0.183 | 0.064 | 0.038 | -0.051 | 0.026 | 0.127 | 0.137 | 0.103 | 0.004 | 0.244 | 0.045 | -0.106 | 0.011 | 0.02 | 0.189 |
| DPP8 (UniProt Q6V1X1) | 0.093 | 0.088 | 0.067 | 0 | 0.134 | 0.018 | -0.067 | -0.011 | -0.003 | 0.008 | 0.002 | -0.001 | -0.035 | -0.046 | -0.005 | 0.059 | 0.015 | -0.018 | 0.004 | 0.12 |
| DHRS1 (UniProt Q96LJ7) | -0.045 | 0.995 (active) | -0.02 | -0.105 | 0.353 | -0.034 | 0.813 (active) | -0.163 | -0.163 | -0.021 | 0.037 | 0.105 | 0.045 | 0.014 | 0 | 0.614 | 0.21 | -0.087 | 0.003 | 0.071 |
| EMD (UniProt P50402) | 0.025 | 0.002 | -0.078 | 0.056 | 0.008 | 0.033 | -0.011 | -0.072 | 0.031 | 0.074 | 0.039 | 0.009 | -0.021 | -0.004 | 0.028 | -0.114 | 0.034 | 0.013 | 0.021 | -0.042 |
| CYFIP1 (UniProt Q7L576) | -0.016 | 0.066 | 0.07 | 0.018 | 0.002 | 0.026 | 0.003 | -0.016 | 0.005 | 0.059 | -0.001 | -0.019 | -0.07 | -0.013 | -0.056 | -0.042 | -0.013 | 0.001 | 0.009 | 0.026 |
| EIF2S3 (UniProt P41091) | -0.028 | -0.041 | -0.18 | -0.004 | -0.023 | -0.006 | -0.037 | 0.015 | -0.023 | -0.06 | -0.126 | 0.021 | -0.004 | 0.061 | 0.05 | 0.052 | 0.075 | 0.077 | 0.005 | 0.195 |
| EEF1A1 (UniProt P68104) | -0.083 | 0.119 | 0.051 | 0.062 | -0.062 | -0.343 | 0.195 | 0.135 | -0.055 | 0.122 | 0.133 | 0.121 | 0.05 | 0.133 | -0.052 | -0.037 | -0.019 | -0.028 | 0.01 | -0.178 |
| DHX40 (UniProt Q8IX18) | 0.019 | 0.05 | -0.008 | 0.071 | 0.044 | 0.092 | -0.046 | -0.034 | -0.071 | -0.038 | 0.047 | -0.04 | -0.069 | -0.036 | -0.07 | -0.075 | -0.038 | 0.047 | 0.061 | 0.096 |
